# Test results taken from PubChem BioAssay (Tox21).
# A number with no mark means an inactive call. Inconclusive results are not listed. Where a call stands in place of a potency, no number is given. Activity calls are given as the source filed them. Unless noted, the call rests on the fitted dose curve; in most records, active means well fitted curve in the direction sought with a large enough effect in the repeat runs; inconclusive means weak or mixed curves; inactive means no such curve, though single readings can be large; an effect the other way counts as inactive or inconclusive.
# Experiments:
# [1] = qHTS assay for small molecule agonists of the p53 signaling pathway (AID 651631; calls by dose curve; further: nearly all actives have a fitted effect of over 15% in size)
# Outline: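 Read-out is beta-lactamase FRET fluorescence measured 2 h after substrate addition at room temperature, in HCT-116 cells with a p53 response element-driven reporter exposed to compounds for 16 h at 37 °C.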
# [2] = qHTS assay for small molecules that induce genotoxicity in human embryonic kidney cells expressing luciferase-tagged ATAD5 (AID 651632); further: nearly all actives have a fitted effect of over 15% in size
# Outline: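 Concentration-response screen for ATAD5 upregulation in HEK293T luciferase reporter cells; 16 hr treatment at 37C, then luminescence after 30 min with Amplite at room temperature.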
# [3] = qHTS assay for small molecule agonists of the p53 signaling pathway - cell viability (AID 651633; calls by dose curve;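 further: p53RE-bla HCT reporter cells with a stable beta-lactamase p53 reporter; series mostly up to about 83 µM; nearly all actives have a fitted effect of over 30% in size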)
# Outline: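 Viability counter-read: CellTiter-Glo luminescence (30 min, room temperature) in the same p53RE-bla plates. These plates had been exposed to compounds for 16 h at 37 C.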
# [4] = qHTS assay for small molecules that induce genotoxicity in human embryonic kidney cells expressing luciferase-tagged ATAD5 - cell viability (AID 651634; calls by dose curve; further: nearly all actives have a fitted effect of over 25% in size)
# Outline: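 15.5 hr compound or vehicle exposure of HEK293T cells expressing luciferase-tagged ATAD5 at 37C; live-cell protease activity is read by fluorescence after 30 min of CellTiter-Fluor.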
# [5] = qHTS assay for small molecule disruptors of the mitochondrial membrane potential - cell viability (AID 720634; calls by dose curve; further: nearly all actives have a fitted effect of over 20% in size; further: potency means the concentration at half of the fitted maximal effect)
# Outline: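 In this qHTS format, HepG2 cells plated overnight were pinned with compound, incubated 1 hr, and assayed for ATP luminescence with CellTiter-Glo after m-MPI dye addition.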
# [6] = qHTS assay for small molecule disruptors of the mitochondrial membrane potential (AID 720635); further: potency means the concentration at half of the fitted maximal effect
# Outline: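 Mitochondrial membrane potential tracked with Mito-MPS dye, red aggregates (ex 540/em 590 nm) against green monomers (ex 490/em 535 nm). Compound treatment 1 hr at 37C, dye 30 min in HepG2.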
# [7] = qHTS assay to test for compound auto fluorescence at 590 nm (red) in HepG2 cells (AID 720674)
# Outline: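 Red autofluorescence (Ex/Em 540/590 nm, Rose Bengal sodium equivalents) was measured in HepG2 cells, 2,000 per well in MEM plus 10% FBS, plated overnight at 37 C. Readings were taken 1 hr after adding 23 nL compound or DMSO, at 37 C and 5% CO2.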
# [8] = qHTS assay to test for compound auto fluorescence at 535 nm (green) in HepG2 cells (AID 720675)
# [9] = qHTS assay to test for compound auto fluorescence at 460 nm (blue) in HEK293 cells (AID 720678)
# Outline: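 Blue-channel (Ex/Em 405/460 nm) intensity measured in HEK293 cultures after overnight compound exposure at 37C; signal expressed relative to triamterene. Cells plated 2,000 per well in 10% dialyzed FBS medium and allowed 4-5 hr to attach.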
# [10] = qHTS assay to test for compound auto fluorescence at 590 nm (red) in HEK293 cells (AID 720679)
# Outline: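 Red-channel autofluorescence (Ex/Em 540/590 nm; Rose Bengal sodium reference) was measured after overnight 37C, 5% CO2 exposure of attached HEK293 cells, 2,000 per well in medium with 10% dialyzed FBS.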
SMILES,Potency [1],Potency [2],Potency [3],Potency [4],Potency [5],Potency [6],outcome [7],outcome [8],Potency [9],outcome [10]
CCCCCCCCCI,inactive,inactive,inactive,inactive,inactive,inactive,inactive,inactive,inactive,inactive
O=C1CCCCCCCCCCOCCCCO1,inactive,inactive,inactive,inactive,inactive,inactive,,inactive,inactive,inactive
O=C(O)c1ccc(OCCCOc2ccc(C(=O)O)cc2)cc1,inactive,inactive,inactive,inactive,inactive,inactive,inactive,,inactive,inactive
Cc1ccc(C(C)(C)O)cc1,inactive,inactive,inactive,inactive,inactive,inactive,inactive,,inactive,inactive
CC(C)Nc1cccnc1N1CCN(C(=O)c2cc3cc(NS(C)(=O)=O)ccc3[nH]2)CC1,inactive,inactive,inactive,inactive,inactive,26.6 µM (active),inactive,inactive,inactive,inactive
O=Cc1c2ccccc2c(Cl)c2ccccc12,inactive,inactive,inactive,inactive,inactive,8.42 µM (active),inactive,inactive,inactive,inactive
C=Cc1ccc(S(=O)(=O)O)cc1,inactive,inactive,inactive,inactive,inactive,inactive,inactive,inactive,inactive,inactive
CC(CCC(=O)O)C(=O)O (stereo unspecified),inactive,inactive,inactive,inactive,inactive,inactive,inactive,inactive,inactive,inactive
CO/N=C(/C(=O)N[C@@H]1C(=O)N2C(C(=O)O)=C(COC(N)=O)CS[C@H]12)c1ccco1,inactive,inactive,inactive,inactive,inactive,inactive,inactive,inactive,inactive,inactive
O=C1c2ccccc2C(=O)C1c1ccc(Br)cc1,inactive,inactive,inactive,inactive,inactive,inactive,inactive,inactive,inactive,inactive
CC1(C)S[C@@H]2[C@H](NC(=O)C(c3ccccc3)S(=O)(=O)O)C(=O)N2[C@H]1C(=O)O (stereo partly specified),inactive,inactive,inactive,inactive,inactive,inactive,inactive,inactive,inactive,inactive
Cc1[nH]cnc1CN1CCc2c(c3ccccc3n2C)C1=O,inactive,inactive,inactive,inactive,inactive,inactive,inactive,inactive,inactive,inactive
CCCCCCCCN,inactive,inactive,inactive,inactive,inactive,inactive,inactive,inactive,inactive,inactive
c1csc(SSc2cccs2)c1,inactive,inactive,inactive,inactive,inactive,inactive,inactive,inactive,inactive,inactive
CCCCCCC(C)(C)C(=O)O,inactive,inactive,inactive,inactive,inactive,inactive,,inactive,inactive,inactive
Clc1ccc(Nc2nnc(Cc3ccncc3)c3ccccc23)cc1,inactive,inactive,inactive,inactive,18.8 µM (active),26.6 µM (active),inactive,inactive,inactive,inactive
O[C@@H]1CO[C@H]2[C@@H]1OC[C@@H]2O,inactive,inactive,inactive,inactive,inactive,inactive,,inactive,inactive,inactive
O=c1[nH]ncc2ccccc12,inactive,inactive,inactive,inactive,inactive,inactive,,inactive,inactive,inactive
C[C@@H](O)[C@H]1C(=O)N2C(C(=O)O)=C([C@H]3CCCO3)S[C@H]12,inactive,inactive,inactive,inactive,inactive,inactive,inactive,inactive,inactive,inactive
COc1cc(C(=O)NCCCCCC(=O)O)cc(OC)c1OC,inactive,inactive,inactive,inactive,inactive,inactive,,inactive,inactive,inactive
C=C1C[C@@]23CC[C@H]4[C@@](C)(CCC[C@@]4(C)C(=O)O[C@@H]4O[C@H](CO)[C@@H](O)[C@H](O)[C@H]4O)[C@@H]2CC[C@]1(O[C@@H]1O[C@H](CO)[C@@H](O)[C@H](O[C@@H]2O[C@H](CO)[C@@H](O)[C@H](O)[C@H]2O)[C@H]1O[C@@H]1O[C@H](CO)[C@@H](O)[C@H](O)[C@H]1O)C3,inactive,inactive,inactive,inactive,inactive,inactive,inactive,inactive,inactive,inactive
Cc1ccc(CO)cc1,inactive,inactive,inactive,inactive,inactive,inactive,,inactive,inactive,inactive
CC[N+](CC)(CCNC(=O)C(=O)NCC[N+](CC)(CC)Cc1ccccc1Cl)Cc1ccccc1Cl,inactive,inactive,inactive,inactive,inactive,inactive,,inactive,inactive,inactive
